# Assay results published in publication PMC7862700, “An all-to-all approach to the identification of sequence-specific readers for epigenetic DNA modifications on cytosine”.
# Assays:
# Assay in all cases: DAPPL (digital affinity profiling via proximity ligation, sequencing); 10 mM Tris-HCl pH 7.5, 50 mM NaCl, 1 mM DTT, 4% glycerol, room temperature, 30 min; GST-TFs on glutathione beads, 16-mer random dsDNA library, 0.1% formaldehyde crosslink after washing; high values mean tight binding
# FLI1 = biological target: T1, FLI1 (Homo sapiens, UniProt Q01543 1-452); settings: protein: recombinant; tags: N-terminal GST; dsDNA, one strand shown
# T1 sequence: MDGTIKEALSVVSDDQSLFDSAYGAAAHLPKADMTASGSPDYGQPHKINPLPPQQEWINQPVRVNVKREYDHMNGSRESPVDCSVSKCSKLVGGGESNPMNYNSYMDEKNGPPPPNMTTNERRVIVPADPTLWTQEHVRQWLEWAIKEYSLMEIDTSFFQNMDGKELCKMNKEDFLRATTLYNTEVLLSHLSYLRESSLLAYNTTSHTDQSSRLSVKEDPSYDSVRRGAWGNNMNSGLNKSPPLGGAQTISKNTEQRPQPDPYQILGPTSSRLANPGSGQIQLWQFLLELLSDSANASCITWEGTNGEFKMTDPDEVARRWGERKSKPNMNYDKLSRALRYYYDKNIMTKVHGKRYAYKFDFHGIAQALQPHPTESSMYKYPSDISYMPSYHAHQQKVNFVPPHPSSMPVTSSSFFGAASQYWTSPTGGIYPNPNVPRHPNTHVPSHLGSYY
# Procedure, shortened: (§1)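 Sequencing on an Illumina NextSeq500 followed washing, crosslinking with 0.1% formaldehyde, proximity ligation (BsaI/T4 ligase, 1 h, 37 °C) and PCR amplification of pools that had been incubated for 30 min at room temperature with 200 nmole of a random double-stranded 16-mer DNA library in Tris/NaCl/DTT/glycerol buffer. Each pool held DNA-barcoded human transcription factors, expressed in yeast as GST fusions and captured on glutathione beads, plus a tag-only sample. Binding signal is a hexamer's read frequency for a factor divided by its frequency in the tag-only sample.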
# ELK1 = biological target: T2, ELK1 (Homo sapiens, UniProt P19419 1-428); settings: protein: recombinant; tags: N-terminal GST; dsDNA, one strand shown
# T2 sequence: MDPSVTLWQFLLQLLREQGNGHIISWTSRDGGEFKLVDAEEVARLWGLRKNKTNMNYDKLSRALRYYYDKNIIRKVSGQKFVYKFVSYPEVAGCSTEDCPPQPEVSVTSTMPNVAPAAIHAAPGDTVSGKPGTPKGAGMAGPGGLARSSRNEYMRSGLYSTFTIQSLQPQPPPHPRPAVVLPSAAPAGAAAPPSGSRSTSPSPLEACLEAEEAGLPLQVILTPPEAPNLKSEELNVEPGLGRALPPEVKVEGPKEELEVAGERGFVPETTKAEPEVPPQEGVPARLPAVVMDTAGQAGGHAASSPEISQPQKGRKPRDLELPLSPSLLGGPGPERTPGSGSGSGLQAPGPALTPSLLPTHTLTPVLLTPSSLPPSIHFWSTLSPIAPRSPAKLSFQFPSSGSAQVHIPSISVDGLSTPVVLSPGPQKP
# Procedure, shortened: as §1
# GABPA = biological target: T3, GABPA (Homo sapiens, UniProt Q06546 1-454); settings: protein: recombinant; tags: N-terminal GST; dsDNA, one strand shown
# T3 sequence: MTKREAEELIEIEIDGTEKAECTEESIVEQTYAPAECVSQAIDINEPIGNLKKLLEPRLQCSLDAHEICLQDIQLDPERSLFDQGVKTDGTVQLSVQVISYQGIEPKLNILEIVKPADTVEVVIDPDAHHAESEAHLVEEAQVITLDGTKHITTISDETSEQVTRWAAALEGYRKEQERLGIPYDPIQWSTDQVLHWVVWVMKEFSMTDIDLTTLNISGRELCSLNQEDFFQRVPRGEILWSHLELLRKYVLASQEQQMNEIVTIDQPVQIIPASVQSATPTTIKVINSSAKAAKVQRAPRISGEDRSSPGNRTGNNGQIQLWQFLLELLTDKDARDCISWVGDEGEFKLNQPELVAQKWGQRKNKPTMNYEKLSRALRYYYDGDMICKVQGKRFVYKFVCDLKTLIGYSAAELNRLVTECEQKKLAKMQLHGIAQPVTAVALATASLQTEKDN
# Procedure, shortened: as §1
# ERG = biological target: T4, ERG (Homo sapiens, UniProt P11308 1-479); settings: protein: recombinant; tags: N-terminal GST; dsDNA, one strand shown
# T4 sequence: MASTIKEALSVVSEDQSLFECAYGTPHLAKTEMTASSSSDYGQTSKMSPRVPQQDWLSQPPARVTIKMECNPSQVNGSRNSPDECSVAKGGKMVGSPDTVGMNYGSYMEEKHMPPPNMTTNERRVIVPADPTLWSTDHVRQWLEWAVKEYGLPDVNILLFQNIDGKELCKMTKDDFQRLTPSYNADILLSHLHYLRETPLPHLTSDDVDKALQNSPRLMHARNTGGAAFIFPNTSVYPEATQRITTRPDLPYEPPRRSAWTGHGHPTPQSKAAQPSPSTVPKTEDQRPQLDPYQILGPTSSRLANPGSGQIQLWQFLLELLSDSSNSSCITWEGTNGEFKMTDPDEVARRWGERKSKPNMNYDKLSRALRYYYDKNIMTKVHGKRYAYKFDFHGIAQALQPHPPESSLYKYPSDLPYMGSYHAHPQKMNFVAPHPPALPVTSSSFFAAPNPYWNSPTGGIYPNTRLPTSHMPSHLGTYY
# Procedure, shortened: as §1
# ELF1 = ELF1 (Homo sapiens, UniProt P32519 1-619); settings: protein: recombinant; tags: N-terminal GST; dsDNA, one strand shown
# ELF1, sequence (P32519 whole entry): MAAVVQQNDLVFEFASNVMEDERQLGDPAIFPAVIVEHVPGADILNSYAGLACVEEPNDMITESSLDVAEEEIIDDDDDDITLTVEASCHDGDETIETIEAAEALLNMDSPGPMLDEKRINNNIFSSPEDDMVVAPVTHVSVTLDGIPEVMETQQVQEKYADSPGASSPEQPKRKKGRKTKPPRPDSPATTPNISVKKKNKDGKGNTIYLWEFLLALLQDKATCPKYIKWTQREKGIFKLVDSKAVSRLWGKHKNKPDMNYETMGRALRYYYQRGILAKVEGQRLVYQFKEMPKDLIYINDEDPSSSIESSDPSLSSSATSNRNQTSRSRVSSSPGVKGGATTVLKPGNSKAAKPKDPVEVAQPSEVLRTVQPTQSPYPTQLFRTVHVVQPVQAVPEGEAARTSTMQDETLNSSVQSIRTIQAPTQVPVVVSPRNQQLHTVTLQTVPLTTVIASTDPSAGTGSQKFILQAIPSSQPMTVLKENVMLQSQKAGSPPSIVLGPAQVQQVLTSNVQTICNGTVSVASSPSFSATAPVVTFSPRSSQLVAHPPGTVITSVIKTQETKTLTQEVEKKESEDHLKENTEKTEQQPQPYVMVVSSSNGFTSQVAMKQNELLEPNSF
# Procedure, shortened: as §1
# EHF = biological target: T5, EHF (Homo sapiens, UniProt Q9NZC4 1-300); settings: protein: recombinant; tags: N-terminal GST; dsDNA, one strand shown
# T5 sequence: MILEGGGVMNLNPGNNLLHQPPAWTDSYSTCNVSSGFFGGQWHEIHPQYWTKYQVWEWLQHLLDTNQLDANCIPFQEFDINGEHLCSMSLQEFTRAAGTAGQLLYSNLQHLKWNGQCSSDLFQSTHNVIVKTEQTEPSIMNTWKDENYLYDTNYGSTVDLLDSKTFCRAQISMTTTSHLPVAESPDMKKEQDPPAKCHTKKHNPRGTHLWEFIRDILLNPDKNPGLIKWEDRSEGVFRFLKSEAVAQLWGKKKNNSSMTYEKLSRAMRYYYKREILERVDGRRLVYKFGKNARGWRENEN
# Procedure, shortened: as §1
# SPI1 = SPI1 (Homo sapiens, UniProt P17947 1-270); settings: protein: recombinant; tags: N-terminal GST; dsDNA, one strand shown
# Procedure, shortened: as §1
# SPIB = SPIB (Homo sapiens, UniProt Q01892 1-262); settings: protein: recombinant; tags: N-terminal GST; dsDNA, one strand shown
# SPIB, sequence (Q01892 whole entry): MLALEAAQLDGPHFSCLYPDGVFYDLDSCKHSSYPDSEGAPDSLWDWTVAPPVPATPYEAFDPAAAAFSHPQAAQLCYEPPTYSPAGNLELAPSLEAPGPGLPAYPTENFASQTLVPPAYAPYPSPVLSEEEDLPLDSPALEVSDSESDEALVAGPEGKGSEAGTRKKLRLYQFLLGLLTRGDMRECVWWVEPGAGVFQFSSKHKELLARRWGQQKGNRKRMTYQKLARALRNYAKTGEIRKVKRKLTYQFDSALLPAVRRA
# Procedure, shortened: as §1
# ELK3 = biological target: T6, ELK3 (Homo sapiens, UniProt P41970 1-407); settings: protein: recombinant; tags: N-terminal GST; dsDNA, one strand shown
# T6 sequence: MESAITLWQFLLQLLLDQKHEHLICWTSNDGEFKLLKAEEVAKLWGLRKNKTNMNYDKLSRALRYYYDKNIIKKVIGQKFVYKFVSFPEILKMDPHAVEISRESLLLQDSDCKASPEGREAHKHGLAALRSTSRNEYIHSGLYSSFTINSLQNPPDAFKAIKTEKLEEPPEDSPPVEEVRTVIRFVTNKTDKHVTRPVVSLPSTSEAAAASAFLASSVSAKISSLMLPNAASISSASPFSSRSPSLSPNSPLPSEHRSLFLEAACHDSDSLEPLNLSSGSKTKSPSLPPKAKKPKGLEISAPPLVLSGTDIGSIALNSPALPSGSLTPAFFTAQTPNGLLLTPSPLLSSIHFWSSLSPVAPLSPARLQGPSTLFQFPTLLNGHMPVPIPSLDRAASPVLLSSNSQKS
# Procedure, shortened: as §1
# FEV = biological target: T7, FEV (Homo sapiens, UniProt Q99581 1-238); settings: protein: recombinant; tags: N-terminal GST; dsDNA, one strand shown
# T7 sequence: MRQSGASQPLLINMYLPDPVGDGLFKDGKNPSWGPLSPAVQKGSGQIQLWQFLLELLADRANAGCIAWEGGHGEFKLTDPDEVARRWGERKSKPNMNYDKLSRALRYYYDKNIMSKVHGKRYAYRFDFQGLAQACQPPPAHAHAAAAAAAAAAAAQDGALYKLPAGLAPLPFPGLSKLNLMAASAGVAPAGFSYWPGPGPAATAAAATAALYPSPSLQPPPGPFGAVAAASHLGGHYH
# Procedure, shortened: as §1
# ETV5 = ETV5 (Homo sapiens, UniProt P41161 1-510); settings: protein: recombinant; tags: N-terminal GST; dsDNA, one strand shown
# ETV5, sequence (P41161 whole entry): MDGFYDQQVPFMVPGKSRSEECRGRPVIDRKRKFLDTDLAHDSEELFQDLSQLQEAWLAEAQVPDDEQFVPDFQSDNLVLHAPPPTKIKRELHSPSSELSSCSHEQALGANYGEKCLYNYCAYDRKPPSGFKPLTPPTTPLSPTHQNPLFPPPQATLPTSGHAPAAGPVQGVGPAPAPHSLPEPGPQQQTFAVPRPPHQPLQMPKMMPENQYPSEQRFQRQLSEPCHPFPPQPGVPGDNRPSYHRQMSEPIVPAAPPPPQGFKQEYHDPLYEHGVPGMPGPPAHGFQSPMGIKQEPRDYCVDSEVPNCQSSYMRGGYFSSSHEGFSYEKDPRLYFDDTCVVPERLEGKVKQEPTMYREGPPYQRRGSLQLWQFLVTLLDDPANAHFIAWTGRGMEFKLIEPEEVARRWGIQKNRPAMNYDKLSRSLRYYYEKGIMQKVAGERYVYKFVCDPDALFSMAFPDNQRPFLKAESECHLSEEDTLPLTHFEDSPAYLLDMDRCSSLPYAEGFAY
# Procedure, shortened: as §1
# HSF1 = HSF1 (Homo sapiens, UniProt Q00613 1-529); settings: protein: recombinant; tags: N-terminal GST; chain copies: 3; dsDNA, one strand shown
# HSF1, sequence (Q00613 whole entry): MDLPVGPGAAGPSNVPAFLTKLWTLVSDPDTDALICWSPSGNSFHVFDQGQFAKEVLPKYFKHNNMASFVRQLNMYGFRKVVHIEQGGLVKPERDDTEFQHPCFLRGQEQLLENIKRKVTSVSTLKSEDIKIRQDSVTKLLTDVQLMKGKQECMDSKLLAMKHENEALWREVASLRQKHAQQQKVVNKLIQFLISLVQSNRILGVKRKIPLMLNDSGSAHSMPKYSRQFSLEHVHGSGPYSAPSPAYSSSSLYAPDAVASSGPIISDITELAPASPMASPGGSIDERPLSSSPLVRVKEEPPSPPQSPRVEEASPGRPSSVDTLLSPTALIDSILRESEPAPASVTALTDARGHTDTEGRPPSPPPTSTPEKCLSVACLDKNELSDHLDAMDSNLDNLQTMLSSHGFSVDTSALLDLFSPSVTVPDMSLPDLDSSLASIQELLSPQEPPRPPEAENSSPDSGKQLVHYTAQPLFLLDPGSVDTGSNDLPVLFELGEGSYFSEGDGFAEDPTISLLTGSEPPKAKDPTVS
# Procedure, shortened: as §1
# SPIC = biological target: T8, SPIC (Homo sapiens, UniProt Q8N5J4 1-248); settings: protein: recombinant; tags: N-terminal GST; dsDNA, one strand shown
# T8 sequence: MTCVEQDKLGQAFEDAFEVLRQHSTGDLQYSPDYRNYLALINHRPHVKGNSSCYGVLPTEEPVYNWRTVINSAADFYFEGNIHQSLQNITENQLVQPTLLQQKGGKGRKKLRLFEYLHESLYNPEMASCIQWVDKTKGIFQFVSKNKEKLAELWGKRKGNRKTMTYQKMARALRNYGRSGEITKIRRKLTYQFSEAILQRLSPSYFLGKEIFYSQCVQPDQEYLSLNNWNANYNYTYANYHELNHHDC
# Procedure, shortened: as §1
# ELF4 = ELF4 (Homo sapiens, UniProt Q99607 1-663); settings: protein: recombinant; tags: N-terminal GST; dsDNA, one strand shown
# ELF4, sequence (Q99607 whole entry): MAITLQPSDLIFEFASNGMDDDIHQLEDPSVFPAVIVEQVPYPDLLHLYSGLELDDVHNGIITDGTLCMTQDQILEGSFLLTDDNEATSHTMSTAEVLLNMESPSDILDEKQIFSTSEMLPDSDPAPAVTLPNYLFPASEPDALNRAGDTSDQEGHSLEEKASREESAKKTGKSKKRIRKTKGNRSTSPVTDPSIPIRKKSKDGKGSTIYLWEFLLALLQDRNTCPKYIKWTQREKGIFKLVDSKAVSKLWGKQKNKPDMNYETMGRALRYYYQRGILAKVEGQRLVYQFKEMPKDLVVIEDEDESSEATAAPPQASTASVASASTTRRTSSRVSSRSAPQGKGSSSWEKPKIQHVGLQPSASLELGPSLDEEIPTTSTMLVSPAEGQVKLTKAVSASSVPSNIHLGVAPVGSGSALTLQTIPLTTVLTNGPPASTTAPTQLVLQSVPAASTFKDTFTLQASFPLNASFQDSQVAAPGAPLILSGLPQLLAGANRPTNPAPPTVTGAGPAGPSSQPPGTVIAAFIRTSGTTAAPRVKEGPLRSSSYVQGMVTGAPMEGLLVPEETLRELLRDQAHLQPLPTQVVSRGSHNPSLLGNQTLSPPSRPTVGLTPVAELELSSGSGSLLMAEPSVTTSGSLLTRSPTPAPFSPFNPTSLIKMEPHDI
# Procedure, shortened: as §1
# ELK4 = biological target: T9, ELK4 (Homo sapiens, UniProt P28324-2 1-405); settings: protein: recombinant; tags: N-terminal GST; dsDNA, one strand shown
# T9 sequence: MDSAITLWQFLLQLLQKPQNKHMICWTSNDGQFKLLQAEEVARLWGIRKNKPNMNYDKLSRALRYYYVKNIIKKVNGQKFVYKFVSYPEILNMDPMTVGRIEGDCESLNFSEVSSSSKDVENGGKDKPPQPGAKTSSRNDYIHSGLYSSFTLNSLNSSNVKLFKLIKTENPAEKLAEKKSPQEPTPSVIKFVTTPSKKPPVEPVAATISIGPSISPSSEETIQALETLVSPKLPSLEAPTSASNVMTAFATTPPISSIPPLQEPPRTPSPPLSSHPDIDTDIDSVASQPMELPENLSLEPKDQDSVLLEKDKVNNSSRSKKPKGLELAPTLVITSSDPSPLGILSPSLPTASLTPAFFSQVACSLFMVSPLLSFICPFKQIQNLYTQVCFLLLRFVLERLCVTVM
# Procedure, shortened: as §1
# ETV2 = biological target: T10, ETV2 (Homo sapiens, UniProt O00321 1-342); settings: protein: recombinant; tags: N-terminal GST; dsDNA, one strand shown
# T10 sequence: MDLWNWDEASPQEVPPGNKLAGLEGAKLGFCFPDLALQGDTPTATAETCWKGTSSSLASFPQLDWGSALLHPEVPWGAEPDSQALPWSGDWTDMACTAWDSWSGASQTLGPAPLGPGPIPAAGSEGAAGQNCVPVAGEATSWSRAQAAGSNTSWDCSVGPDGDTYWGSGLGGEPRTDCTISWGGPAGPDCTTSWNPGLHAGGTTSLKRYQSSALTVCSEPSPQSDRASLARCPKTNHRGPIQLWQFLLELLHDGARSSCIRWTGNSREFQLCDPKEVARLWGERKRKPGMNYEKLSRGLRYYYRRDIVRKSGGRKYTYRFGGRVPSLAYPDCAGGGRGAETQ
# Procedure, shortened: as §1
# ELF3 = biological target: T11, ELF3 (Homo sapiens, UniProt P78545 1-371); settings: protein: recombinant; tags: N-terminal GST; dsDNA, one strand shown
# T11 sequence: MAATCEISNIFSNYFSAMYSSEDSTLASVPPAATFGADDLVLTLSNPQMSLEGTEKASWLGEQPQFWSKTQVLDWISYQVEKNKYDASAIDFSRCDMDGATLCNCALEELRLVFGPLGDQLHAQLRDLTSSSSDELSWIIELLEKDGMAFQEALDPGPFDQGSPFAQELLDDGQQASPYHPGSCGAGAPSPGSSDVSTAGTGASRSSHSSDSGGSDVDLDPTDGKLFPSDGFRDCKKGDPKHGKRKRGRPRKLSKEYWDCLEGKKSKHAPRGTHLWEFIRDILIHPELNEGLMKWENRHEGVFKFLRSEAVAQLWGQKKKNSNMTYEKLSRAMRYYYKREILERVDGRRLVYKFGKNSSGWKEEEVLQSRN
# Procedure, shortened: as §1
# CRX = CRX (Homo sapiens, UniProt O43186 1-299); settings: protein: recombinant; tags: N-terminal GST; dsDNA, one strand shown
# CRX, sequence (O43186 whole entry): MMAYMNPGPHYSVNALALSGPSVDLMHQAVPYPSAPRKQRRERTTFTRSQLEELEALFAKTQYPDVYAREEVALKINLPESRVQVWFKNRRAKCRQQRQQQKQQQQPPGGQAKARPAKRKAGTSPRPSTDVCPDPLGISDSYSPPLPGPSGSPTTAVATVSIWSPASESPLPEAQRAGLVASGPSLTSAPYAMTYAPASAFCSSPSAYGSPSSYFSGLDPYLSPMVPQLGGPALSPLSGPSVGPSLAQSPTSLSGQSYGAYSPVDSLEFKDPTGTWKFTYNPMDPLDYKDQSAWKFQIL
# Procedure, shortened: as §1
# ETV1 = ETV1 (Homo sapiens, UniProt P50549 1-477); settings: protein: recombinant; tags: N-terminal GST; dsDNA, one strand shown
# ETV1, sequence (P50549 whole entry): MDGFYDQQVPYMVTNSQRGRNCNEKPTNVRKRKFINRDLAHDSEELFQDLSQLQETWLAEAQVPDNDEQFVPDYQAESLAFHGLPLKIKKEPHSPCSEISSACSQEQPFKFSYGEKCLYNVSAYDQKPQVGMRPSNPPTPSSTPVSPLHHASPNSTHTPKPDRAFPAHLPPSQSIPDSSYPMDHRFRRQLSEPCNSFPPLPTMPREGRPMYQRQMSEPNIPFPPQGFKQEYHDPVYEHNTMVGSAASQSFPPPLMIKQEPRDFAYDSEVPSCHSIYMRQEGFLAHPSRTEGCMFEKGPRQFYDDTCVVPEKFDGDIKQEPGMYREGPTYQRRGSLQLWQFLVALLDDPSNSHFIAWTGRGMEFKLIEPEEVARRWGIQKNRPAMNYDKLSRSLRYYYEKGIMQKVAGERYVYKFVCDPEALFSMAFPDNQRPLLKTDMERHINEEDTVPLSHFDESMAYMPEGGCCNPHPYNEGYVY
# Procedure, shortened: as §1
sequence,measurement,setting,value
AATGTT,binding signal,FLI1,"1.55 fold enrichment (6-mer frequency, TF over GST control)"
same,binding signal,ELK1,"1.47 fold enrichment (6-mer frequency, TF over GST control)"
same,binding signal,GABPA,"1.49 fold enrichment (6-mer frequency, TF over GST control)"
same,binding signal,ERG,"1.48 fold enrichment (6-mer frequency, TF over GST control)"
same,binding signal,ELF1,"1.57 fold enrichment (6-mer frequency, TF over GST control)"
same,binding signal,EHF,"1.56 fold enrichment (6-mer frequency, TF over GST control)"
same,binding signal,SPI1,"1.47 fold enrichment (6-mer frequency, TF over GST control)"
same,binding signal,SPIB,"1.58 fold enrichment (6-mer frequency, TF over GST control)"
same,binding signal,ELK3,"1.47 fold enrichment (6-mer frequency, TF over GST control)"
same,binding signal,FEV,"1.47 fold enrichment (6-mer frequency, TF over GST control)"
same,binding signal,ETV5,"1.61 fold enrichment (6-mer frequency, TF over GST control)"
same,binding signal,HSF1,"2.33 fold enrichment (6-mer frequency, TF over GST control)"
same,binding signal,SPIC,"1.68 fold enrichment (6-mer frequency, TF over GST control)"
same,binding signal,ELF4,"1.57 fold enrichment (6-mer frequency, TF over GST control)"
same,binding signal,ELK4,"1.46 fold enrichment (6-mer frequency, TF over GST control)"
same,binding signal,ETV2,"1.43 fold enrichment (6-mer frequency, TF over GST control)"
same,binding signal,ELF3,"1.51 fold enrichment (6-mer frequency, TF over GST control)"
same,binding signal,CRX,"1.59 fold enrichment (6-mer frequency, TF over GST control)"
same,binding signal,ETV1,"1.66 fold enrichment (6-mer frequency, TF over GST control)"
